The source of these data is ChEMBL document CHEMBL1961873, “Compounds: GSK PKIS; Assays: Nanosyn kinase panel” (2012).

Assay [1] concerns the target Fibroblast growth factor receptor 4 (Homo sapiens) (UniProt P22455). The following applies: at 1 µM.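 Also: reported figure is the averaged percent inhibition of FGFR4, from the GSK PKIS kinase screening panel.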
Assay [2] has as its target Tyrosine-protein kinase Fgr (Homo sapiens) (UniProt P09769). The following applies: at 0.1 µM.
For assay [3] the target is unchanged. To be noted: at 1 µM.
Assay [4] addresses Vascular endothelial growth factor receptor 1 (Homo sapiens) (UniProt P17948). To be noted: at 0.1 µM.
Assay [5] has the same target. The following applies: at 1 µM.
Assay [6] deals with Receptor-type tyrosine-protein kinase FLT3 (Homo sapiens) (UniProt P36888). The following applies: at 0.1 µM.
The target is the same in assay [7]. The following applies: at 1 µM.
Assay [8] relates to T1, Receptor-type tyrosine-protein kinase FLT3 (Homo sapiens), P36888 [D835Y].
T1 sequence (whole entry): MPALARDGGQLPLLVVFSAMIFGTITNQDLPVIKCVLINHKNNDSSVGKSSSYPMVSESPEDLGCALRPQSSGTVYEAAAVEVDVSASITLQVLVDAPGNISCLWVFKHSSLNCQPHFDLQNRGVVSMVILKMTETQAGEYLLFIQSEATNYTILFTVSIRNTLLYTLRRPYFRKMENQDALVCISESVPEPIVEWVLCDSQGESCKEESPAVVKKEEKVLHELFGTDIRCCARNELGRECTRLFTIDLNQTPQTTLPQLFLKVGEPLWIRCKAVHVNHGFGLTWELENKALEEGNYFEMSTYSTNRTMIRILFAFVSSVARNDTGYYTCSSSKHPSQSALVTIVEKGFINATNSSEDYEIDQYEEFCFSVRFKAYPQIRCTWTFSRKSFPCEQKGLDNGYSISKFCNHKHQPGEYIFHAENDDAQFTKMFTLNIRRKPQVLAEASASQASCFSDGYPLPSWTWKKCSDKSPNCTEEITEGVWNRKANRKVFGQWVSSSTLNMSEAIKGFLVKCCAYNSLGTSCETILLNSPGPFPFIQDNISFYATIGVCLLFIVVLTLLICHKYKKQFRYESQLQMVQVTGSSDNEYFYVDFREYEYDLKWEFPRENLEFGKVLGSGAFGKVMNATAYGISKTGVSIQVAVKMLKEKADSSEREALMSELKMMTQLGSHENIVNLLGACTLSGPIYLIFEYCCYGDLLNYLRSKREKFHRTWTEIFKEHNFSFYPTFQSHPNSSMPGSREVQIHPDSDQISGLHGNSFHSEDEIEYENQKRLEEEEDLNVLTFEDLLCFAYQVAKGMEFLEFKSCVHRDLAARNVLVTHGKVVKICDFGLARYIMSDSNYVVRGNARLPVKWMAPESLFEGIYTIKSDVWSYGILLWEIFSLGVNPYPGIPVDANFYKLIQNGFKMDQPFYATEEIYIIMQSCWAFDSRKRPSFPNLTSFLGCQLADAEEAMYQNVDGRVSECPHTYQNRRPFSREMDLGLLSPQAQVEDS
To be noted: at 0.1 µM.

The target in assay [9] is Non-receptor tyrosine-protein kinase TYK2 (Homo sapiens) (UniProt P29597). To be noted: at 1 µM.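 Also: values are mean percent inhibition of TYK2 kinase.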
Assay [10] addresses T2, Tyrosine-protein kinase receptor TYRO3 (Homo sapiens) (UniProt Q06418).
T2 sequence (whole entry): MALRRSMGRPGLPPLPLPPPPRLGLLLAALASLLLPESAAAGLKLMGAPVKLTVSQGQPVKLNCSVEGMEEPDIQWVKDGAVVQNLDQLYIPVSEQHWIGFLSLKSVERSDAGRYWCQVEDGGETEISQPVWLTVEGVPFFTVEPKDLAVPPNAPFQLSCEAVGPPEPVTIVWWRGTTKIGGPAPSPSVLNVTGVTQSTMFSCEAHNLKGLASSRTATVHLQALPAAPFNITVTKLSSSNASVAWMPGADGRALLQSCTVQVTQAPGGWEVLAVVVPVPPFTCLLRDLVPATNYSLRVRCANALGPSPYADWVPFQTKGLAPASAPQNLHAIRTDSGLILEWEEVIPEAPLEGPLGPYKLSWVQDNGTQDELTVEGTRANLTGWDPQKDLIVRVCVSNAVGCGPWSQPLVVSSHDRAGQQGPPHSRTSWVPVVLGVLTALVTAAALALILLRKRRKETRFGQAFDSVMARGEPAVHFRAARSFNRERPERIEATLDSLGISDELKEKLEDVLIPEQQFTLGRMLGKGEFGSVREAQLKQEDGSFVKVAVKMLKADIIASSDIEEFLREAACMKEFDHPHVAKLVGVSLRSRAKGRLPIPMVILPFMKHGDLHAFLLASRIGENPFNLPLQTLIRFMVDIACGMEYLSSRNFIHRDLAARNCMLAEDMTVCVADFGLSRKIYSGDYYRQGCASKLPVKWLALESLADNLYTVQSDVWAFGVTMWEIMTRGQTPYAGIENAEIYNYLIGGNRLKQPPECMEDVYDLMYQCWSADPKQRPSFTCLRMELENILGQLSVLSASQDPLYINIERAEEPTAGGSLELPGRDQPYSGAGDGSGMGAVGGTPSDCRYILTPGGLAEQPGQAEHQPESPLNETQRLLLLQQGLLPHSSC
To be noted: at 0.1 µM.

For assay [11], the target named is T2, Tyrosine-protein kinase receptor TYRO3 (Homo sapiens). To be noted: at 1 µM.
Assay [12] has as its target Tyrosine-protein kinase Yes (Homo sapiens) (UniProt P07947). To be noted: at 0.1 µM.
Assay [13] shares this target. The following applies: at 1 µM.
Assay [14] concerns the target T3, Tyrosine-protein kinase ZAP-70 (Homo sapiens) (UniProt P43403).
T3 sequence (whole entry): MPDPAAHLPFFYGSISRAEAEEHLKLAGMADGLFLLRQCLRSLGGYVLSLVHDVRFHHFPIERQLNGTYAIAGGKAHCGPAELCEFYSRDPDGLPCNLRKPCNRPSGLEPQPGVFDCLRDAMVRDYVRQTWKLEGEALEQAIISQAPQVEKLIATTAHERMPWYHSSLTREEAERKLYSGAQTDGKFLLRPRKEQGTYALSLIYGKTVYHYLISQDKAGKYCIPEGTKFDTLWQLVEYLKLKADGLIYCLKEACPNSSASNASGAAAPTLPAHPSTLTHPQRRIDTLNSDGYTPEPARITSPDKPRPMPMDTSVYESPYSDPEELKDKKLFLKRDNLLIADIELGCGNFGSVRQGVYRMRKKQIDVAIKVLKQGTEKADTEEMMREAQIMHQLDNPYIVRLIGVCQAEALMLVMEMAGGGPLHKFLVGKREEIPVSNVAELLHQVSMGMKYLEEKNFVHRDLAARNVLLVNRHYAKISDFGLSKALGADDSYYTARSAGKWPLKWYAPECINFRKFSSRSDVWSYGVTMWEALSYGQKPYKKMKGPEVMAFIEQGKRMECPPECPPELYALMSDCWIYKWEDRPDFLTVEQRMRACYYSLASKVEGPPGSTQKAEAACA
The following applies: at 0.1 µM.

In assay [15] the target is T3, Tyrosine-protein kinase ZAP-70 (Homo sapiens). To be noted: at 1 µM.
The target of assay [16] is Serine/threonine-protein kinase B-raf (Homo sapiens) (UniProt P15056). To be noted: at 0.1 µM.
Serine/threonine-protein kinase B-raf (Homo sapiens), sequence (P15056 whole entry): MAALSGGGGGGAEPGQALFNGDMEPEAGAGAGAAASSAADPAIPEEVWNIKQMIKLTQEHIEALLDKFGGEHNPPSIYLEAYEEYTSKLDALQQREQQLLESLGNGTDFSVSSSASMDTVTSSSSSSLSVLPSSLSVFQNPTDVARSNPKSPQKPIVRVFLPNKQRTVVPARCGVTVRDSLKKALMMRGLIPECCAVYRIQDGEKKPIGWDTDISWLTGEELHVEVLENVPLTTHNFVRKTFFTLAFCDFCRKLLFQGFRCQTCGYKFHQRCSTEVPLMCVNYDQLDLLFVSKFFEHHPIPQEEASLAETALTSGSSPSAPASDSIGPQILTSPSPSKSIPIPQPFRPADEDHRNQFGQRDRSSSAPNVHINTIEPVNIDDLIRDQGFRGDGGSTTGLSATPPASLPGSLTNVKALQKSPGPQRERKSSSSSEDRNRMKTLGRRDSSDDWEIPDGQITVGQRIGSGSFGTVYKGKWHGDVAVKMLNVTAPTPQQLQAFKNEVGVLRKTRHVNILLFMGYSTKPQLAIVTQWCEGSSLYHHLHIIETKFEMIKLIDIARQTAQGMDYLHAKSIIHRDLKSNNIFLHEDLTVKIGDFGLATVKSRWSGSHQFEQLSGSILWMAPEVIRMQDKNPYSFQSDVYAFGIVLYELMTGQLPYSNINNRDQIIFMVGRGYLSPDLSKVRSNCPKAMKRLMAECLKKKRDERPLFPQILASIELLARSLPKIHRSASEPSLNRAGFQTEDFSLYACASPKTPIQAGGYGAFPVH
The target is the same in assay [17]. The following applies: at 1 µM.
Assay [18] concerns Serine/threonine-protein kinase B-raf (Homo sapiens), P15056 [V600E]. To be noted: at 0.1 µM.
Serine/threonine-protein kinase B-raf (Homo sapiens), P15056 [V600E], sequence (P15056 whole entry V600E): as the sequence (P15056 whole entry) above, with V600E counted along it
Assay [19] has the same test system. To be noted: at 1 µM.
Assay [20] has as its target RAF proto-oncogene serine/threonine-protein kinase (Homo sapiens) (UniProt P04049). The following applies: at 0.1 µM.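 Also: values are mean CRAF kinase inhibition from profiling of the GSK Published Kinase Inhibitor Set.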

Tyrosine-protein kinase Yes (Homo sapiens), sequence (P07947 2-543 limits assumed): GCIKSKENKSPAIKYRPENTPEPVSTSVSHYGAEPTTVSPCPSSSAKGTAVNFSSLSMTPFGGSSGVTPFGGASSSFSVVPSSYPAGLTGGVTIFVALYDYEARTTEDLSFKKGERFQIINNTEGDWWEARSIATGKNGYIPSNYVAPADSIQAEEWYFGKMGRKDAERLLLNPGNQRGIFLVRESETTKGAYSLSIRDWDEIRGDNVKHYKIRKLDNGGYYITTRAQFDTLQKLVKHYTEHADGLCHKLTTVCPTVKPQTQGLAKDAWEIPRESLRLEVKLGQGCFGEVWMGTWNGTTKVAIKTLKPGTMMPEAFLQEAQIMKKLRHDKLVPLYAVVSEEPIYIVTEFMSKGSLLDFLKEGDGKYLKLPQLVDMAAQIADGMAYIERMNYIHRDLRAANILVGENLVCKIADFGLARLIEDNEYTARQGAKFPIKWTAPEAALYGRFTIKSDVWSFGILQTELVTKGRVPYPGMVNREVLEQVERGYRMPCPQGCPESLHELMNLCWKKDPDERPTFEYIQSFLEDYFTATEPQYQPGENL
Vascular endothelial growth factor receptor 1 (Homo sapiens), sequence (P17948 whole entry): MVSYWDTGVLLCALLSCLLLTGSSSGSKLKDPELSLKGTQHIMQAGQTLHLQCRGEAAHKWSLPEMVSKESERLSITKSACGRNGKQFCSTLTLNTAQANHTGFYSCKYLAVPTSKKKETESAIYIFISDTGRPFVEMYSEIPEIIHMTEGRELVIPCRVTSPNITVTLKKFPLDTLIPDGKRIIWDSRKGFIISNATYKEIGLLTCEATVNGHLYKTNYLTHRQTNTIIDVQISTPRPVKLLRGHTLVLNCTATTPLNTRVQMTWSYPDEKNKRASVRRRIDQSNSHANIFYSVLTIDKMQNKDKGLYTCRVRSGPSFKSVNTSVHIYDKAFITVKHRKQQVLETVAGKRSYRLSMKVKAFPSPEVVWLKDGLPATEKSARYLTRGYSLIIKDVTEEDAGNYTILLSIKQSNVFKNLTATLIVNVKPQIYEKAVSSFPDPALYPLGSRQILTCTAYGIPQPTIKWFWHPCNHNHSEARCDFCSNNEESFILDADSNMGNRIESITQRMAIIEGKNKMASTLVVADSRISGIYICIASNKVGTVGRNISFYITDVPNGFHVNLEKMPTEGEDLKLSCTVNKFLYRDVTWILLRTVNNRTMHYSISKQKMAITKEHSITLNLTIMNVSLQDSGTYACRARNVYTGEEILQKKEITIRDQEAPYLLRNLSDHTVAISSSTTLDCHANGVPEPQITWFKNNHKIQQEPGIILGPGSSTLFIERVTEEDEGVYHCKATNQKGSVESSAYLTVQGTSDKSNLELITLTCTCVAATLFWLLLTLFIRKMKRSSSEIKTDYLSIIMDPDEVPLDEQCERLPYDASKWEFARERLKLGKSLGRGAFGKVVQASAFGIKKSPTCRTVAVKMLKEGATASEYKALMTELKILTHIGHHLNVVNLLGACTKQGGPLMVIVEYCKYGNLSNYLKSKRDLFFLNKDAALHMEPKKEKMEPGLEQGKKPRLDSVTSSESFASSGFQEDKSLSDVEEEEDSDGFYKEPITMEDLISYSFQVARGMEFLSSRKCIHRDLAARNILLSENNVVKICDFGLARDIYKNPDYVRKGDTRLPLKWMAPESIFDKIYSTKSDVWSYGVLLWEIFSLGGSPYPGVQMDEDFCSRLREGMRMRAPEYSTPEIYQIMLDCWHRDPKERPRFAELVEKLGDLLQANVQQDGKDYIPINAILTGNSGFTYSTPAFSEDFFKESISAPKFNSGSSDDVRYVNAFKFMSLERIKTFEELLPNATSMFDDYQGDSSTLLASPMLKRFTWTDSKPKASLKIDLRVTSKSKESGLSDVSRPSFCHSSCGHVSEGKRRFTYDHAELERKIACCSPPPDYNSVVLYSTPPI
Tyrosine-protein kinase Fgr (Homo sapiens), sequence (P09769 2-529 limits assumed): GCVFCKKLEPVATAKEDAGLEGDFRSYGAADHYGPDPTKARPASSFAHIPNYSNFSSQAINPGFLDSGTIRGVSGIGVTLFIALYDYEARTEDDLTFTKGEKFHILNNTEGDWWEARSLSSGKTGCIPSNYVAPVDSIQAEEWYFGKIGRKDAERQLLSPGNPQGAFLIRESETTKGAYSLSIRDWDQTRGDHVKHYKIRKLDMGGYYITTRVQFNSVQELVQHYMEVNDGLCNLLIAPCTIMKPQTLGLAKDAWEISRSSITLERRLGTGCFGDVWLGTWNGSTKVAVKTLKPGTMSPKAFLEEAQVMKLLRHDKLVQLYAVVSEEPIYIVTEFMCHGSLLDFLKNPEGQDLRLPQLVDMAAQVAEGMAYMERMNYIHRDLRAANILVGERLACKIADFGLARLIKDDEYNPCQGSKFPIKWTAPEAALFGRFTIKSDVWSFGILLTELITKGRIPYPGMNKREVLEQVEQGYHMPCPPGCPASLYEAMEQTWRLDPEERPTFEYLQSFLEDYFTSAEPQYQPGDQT
RAF proto-oncogene serine/threonine-protein kinase (Homo sapiens), sequence (P04049 whole entry): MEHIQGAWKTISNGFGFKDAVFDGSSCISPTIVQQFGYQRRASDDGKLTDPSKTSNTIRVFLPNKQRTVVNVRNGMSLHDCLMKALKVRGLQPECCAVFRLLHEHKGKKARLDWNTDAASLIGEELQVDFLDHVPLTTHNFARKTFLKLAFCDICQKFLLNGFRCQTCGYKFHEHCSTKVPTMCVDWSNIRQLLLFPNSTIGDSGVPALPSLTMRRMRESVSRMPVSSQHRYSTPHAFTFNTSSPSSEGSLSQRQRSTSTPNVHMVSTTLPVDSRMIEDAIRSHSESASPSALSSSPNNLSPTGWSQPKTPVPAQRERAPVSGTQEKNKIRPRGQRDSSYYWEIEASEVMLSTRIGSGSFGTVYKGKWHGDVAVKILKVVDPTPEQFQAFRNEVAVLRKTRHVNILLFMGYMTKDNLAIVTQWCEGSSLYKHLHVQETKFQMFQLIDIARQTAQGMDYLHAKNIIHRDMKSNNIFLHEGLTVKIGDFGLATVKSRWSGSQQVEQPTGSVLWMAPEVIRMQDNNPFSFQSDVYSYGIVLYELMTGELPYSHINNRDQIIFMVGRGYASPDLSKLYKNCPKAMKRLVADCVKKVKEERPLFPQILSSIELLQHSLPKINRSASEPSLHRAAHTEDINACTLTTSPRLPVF
Fibroblast growth factor receptor 4 (Homo sapiens), sequence (P22455 22-802 limits assumed): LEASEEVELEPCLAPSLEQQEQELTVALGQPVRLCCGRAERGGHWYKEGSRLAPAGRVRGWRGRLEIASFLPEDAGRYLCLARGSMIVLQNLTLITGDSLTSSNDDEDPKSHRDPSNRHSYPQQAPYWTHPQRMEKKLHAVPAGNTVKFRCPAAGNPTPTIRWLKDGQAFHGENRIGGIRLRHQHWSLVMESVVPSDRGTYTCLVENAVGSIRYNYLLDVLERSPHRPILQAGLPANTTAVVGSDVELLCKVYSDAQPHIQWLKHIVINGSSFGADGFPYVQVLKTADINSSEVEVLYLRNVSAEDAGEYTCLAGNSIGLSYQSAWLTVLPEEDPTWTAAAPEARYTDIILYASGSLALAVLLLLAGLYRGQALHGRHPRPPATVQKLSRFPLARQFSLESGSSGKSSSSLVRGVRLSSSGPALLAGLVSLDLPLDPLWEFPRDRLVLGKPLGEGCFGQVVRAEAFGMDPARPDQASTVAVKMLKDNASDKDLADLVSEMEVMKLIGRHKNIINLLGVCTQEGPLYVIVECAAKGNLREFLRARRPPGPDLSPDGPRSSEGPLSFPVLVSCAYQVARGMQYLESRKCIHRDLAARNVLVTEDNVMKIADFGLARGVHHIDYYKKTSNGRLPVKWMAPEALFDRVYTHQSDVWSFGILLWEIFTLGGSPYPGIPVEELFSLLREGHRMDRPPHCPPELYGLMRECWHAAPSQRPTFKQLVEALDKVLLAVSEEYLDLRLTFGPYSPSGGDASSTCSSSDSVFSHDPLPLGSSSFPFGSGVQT

The term inhibition denotes the change of the read-out against control, counted positive when it falls. On to `CS(=O)(=O)CCNCc1ccc(-c2ccc3ncnc(Nc4ccc(OCc5ccccc5)c(Br)c4)c3c2)o1`, for which the inhibition in assay [1] is -1.47%; in [2], 4.84%; in assay [3] it was 10.8%; in assay [4], -0.47%; in assay [5] it was 2.16%; in assay [6] it was 4.34%. For the same molecule, the inhibition in assay [7] is 1.3%; in [8], -8.89%; in assay [9], -4.08%; in assay [10] it was 2.52%; in assay [11], 2.72%; in [12], 4.45%. Also, the inhibition in assay [13] was 20.7%; in assay [14] it was -2.48%; in [15], -1.83%; in assay [16], 4.73%; in [17], 4.32%; in [18], 3.23%. Besides, the inhibition in assay [19] worked out at 2.38%; in assay [20] it was 3.26%.
In the case of `COc1cc2ncn(-c3cc(OCc4cccs4)c(C(N)=O)s3)c2cc1OC`, the inhibition in assay [1] stood at 1.23%; in assay [2], 11.1%; in [3] it was 13.7%; in assay [4] it was 2.16%; in assay [5], 10.3%; in [6], 0.99%. In addition, the inhibition was 4.24% in [7]; -6.36% in assay [8]; 0.53% in [9]; 2.86% in assay [10]; 8.04% in [11]; 4.84% in [12]. The inhibition in assay [13] is 21.2%; in [14] it was -0.46%; in assay [15] it was 3.04%; in [16], 1.7%; in assay [17], 0.38%; in assay [18], 2.45%. For the same molecule, the values for the inhibition in assay [19] and in assay [20] were 0.77% and 1.73%, respectively.
Take `O=C1NC(=O)C(c2cccc(Cl)c2)=C1Nc1ccc(Cl)c(C(=O)O)c1`: the inhibition in assay [1] amounted to 1.23%; in [2], 5.15%; in [3] it was 1.19%; in assay [4] it was 2.61%; in [5], 7.03%; in [6] it was 3.91%. For the same molecule, the inhibition was 0.25% in assay [7]; -6.52% in assay [8]; -1.23% in [9]; 1.77% in [10]; 2.5% in assay [11]; 4.03% in assay [12]. The inhibition was 6% in assay [13]; 4.89% in [14]; 2.76% in assay [15]; 5.48% in [16]; 2.76% in [17]; 6.61% in assay [18]. For the same molecule, the results for the inhibition in [19] and in [20] were 4.77% and 2.73%, respectively.
With `COc1cc(N2CCN(C(C)C)CC2)ccc1Nc1nc(Nc2ccc(F)cc2C(=O)NC[C@@H](O)CO)c2cc[nH]c2n1`, the inhibition in [1] is -2.11%; in assay [2], 4.37%; in assay [3], 1.14%; in [4] it was 1.41%; in assay [5] it was 1.28%; in assay [6], 1.53%. The inhibition was 2.54% in assay [7]; 0.41% in assay [8]; -2.95% in assay [9]; 2.87% in [10]; 5.76% in assay [11]; 1.99% in [12]. The inhibition in assay [13] is 12.3%; in assay [14], -0.52%; in assay [15], 5.52%; in assay [16] it was 6.98%; in assay [17] it was 5.88%; in assay [18] it was 7.48%. Moreover, the inhibition was 4.83% in [19] and -2.46% in assay [20].
On to `FC(F)(F)c1cccc(Nc2nccc(-c3cnn4nc(-c5ccccc5)ccc34)n2)c1`, for which the inhibition is 1.26% in assay [1]; 2.98% in assay [2]; 8.69% in assay [3]; 2.04% in [4]; 1.17% in [5]; 1.84% in assay [6]. Moreover, the inhibition in assay [7] is 18.2%; in [8], -4.32%; in [9], -5.81%; in assay [10], -0.57%; in assay [11], 0.62%; in [12], 2.51%. Moreover, the inhibition in assay [13] came to 24.8%; in assay [14] it was 0.98%; in [15] it was 2.56%; in assay [16], 3.36%; in [17] it was 4.64%; in [18] it was 2.72%. Moreover, the inhibition in [19] was 4.02%; in assay [20] it was -0.56%.
With `O=C1Nc2ccccc2/C1=C/Nc1ccc(-n2cncn2)cc1`, the inhibition came out at 2.81% in [1]; 4.93% in [2]; 12.8% in [3]; 4.03% in [4]; 24.1% in [5]; 12.5% in assay [6]. The inhibition in assay [7] was found to be 53.7%; in assay [8], 16.4%; in assay [9] it was 12.3%; in [10], 3.19%; in assay [11] it was 10.2%; in assay [12], 3.29%. Also, the inhibition came to 15.7% in assay [13]; 4.53% in [14]; 7.33% in assay [15]; 6.1% in assay [16]; 6.87% in [17]; 7.05% in assay [18]. Further, the figures for the inhibition in assay [19] and in assay [20] were 6.86% and 15.1%, respectively.
On to `NS(=O)(=O)c1ccc(N/N=C2\C(=O)Nc3ccc(-c4cnco4)cc32)cc1`, for which the inhibition in assay [1] was -2.44%; in assay [2] it was 3.25%; in [3], 12.9%; in [4], -0.89%; in assay [5], 7.48%; in [6], 5.93%. The inhibition in assay [7] was found to be 38.3%; in [8], 22.6%; in assay [9], 9.13%; in assay [10], 2.48%; in assay [11] it was 12.4%; in assay [12], 2.12%. Besides, the inhibition in assay [13] was found to be 12.1%; in [15] it was 2.47%; in assay [16], 3.07%; in assay [17], 5.71%; in [18], 1.57%; in assay [19] it was 4.4%. Besides, the inhibition in [20] was 0.67%.
